Measurements published in PubChem BioAssay (NCATS).
Activity calls are given as the source filed them. The call rests on the fitted dose curve. Positions of bridges follow the written chain, without caps; N, C: chain ends. Non-standard residues stand in square brackets, D forms with d. Residues, ends and D or L forms follow the SMILES beside them. ξ: configuration not given here. *: point of attachment. Octanoyl(6-Me) = CCC(C)CCCCC(=O)*; ξThr(3R) = C[C@@H](O)C(N)C(=O)O; dDab = NCC[C@@H](N)C(=O)O; Dab = NCC[C@H](N)C(=O)O; Nva = CCC[C@H](N)C(=O)O; Cbz = O=C(OCc1ccccc1)*

Assay: qHTS drug screen for cell cycle checkpoint inhibitors in PARPi-resistant BRCA-mutant ovarian cancer cell lines. (AID 1963452)
Conditions: PEO1/OlaR viability, CellTiter-Glo luminescence, 96 h; for Z-AUC: stronger effect = lower value
Procedure, shortened: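 PEO1, PEO4 and PEO1/OlaR ovarian cancer cells, 600 per well, exposed 96 h at 37C to a dilution series. Viability read by CellTiter-Glo luminescence, normalized to DMSO and empty wells; activity summarized as Z-AUC.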

[1] = measured here: PEO1 parental Z-AUC
Potency means the concentration at half of the fitted maximal effect.

| SMILES | Z-AUC | Z-AUC [1] | Z-AUC (measured here: PEO4 Z-AUC) | Potency |
| --- | --- | --- | --- | --- |
| Cn1cc(C[C@@H](N)C(=O)O)c2ccccc21 | 0.11 (inactive) | 1.01 | 0.769 | – |
| CC(C)(C)c1nc2c3cc[nH]c(=O)c3c3cc(F)ccc3c2[nH]1 | -0.0239 (inactive) | 0.604 | 0.212 | – |
| COc1ccc(Nc2cc(-c3cnc(N)nc3)nc(N3CCOCC3)n2)cn1 | 0.44 (inactive) | -0.145 | 0.339 | – |
| COc1ccc(S(=O)(=O)Nc2cccnc2Nc2ccc(O)cc2)cc1 | – | -1.73 | -1.84 | 1380 nM (active) |
| Nc1nc2c(c(=O)[nH]1)N(C=O)[C@H](CNc1ccc(C(=O)N[C@@H](CCC(=O)O)C(=O)O)cc1)CN2 | 1.12 (inactive) | 1.3 | 1.01 | – |
| CC(C)(N)c1ccc(-c2nc3ccccc3nc2-c2ccccc2)cc1 | 0.345 (inactive) | 0.18 | 0.291 | – |
| CC(Cc1ccc(O)c(O)c1)(NN)C(=O)O (stereo unspecified) | 1.29 (inactive) | 0.784 | 0.906 | – |
| COC(=O)[C@H](CCCN=C(N)N)NS(=O)(=O)c1ccc(C)cc1 | 1.53 (inactive) | 1.46 | 1 | – |
| O=c1c(O)c(-c2ccc(O)c(O)c2)oc2cc(O)ccc12 | 0.12 (inactive) | -0.105 | 0.0271 | – |
| COc1cccc2c1C(=O)c1c(O)c3c(c(O)c1C2=O)C[C@@](O)(C(=O)CO)C[C@@H]3O[C@H]1C[C@H](N)[C@@H](O)[C@H](C)O1 | – | -2.06 | -1.69 | 219 nM (active) |
| c1cncc(CN2CCC(n3ncc4c(N5CCOCC5)nc(-c5ccc6[nH]ccc6c5)nc43)CC2)c1 | -0.587 (inactive) | -0.0764 | -0.549 | – |
| C[C@H](NC(=O)[C@@H](O)c1cc(F)cc(F)c1)C(=O)N[C@@H]1C(=O)N(C)c2ccccc2-c2ccccc21 | 0.549 (inactive) | 0.437 | 0.274 | – |
| CCC(C)CCCCC(=O)N[C@@H](CCN)C(=O)NC(C(=O)N[C@H](CCN)C(=O)N[C@@H]1CCNC(=O)C([C@@H](C)O)NC(=O)[C@@H](CCN)NC(=O)[C@@H](CCN)NC(=O)[C@@H](CC(C)C)NC(=O)[C@H](Cc2ccccc2)NC(=O)[C@H](CCN)NC1=O)[C@@H](C)O (stereo partly drawn) ({Octanoyl(6-Me)}-[Dab][ξThr(3R)][dDab][dDab][Dab]F[dL][dDab][dDab][ξThr(3R)]; lactam 4-C) | 1.19 (inactive) | 0.672 | 0.762 | – |
| c1ccc2c(Oc3nc(Nc4ccc(N5CCOCC5)cc4)c4ncn(C5CCCCC5)c4n3)cccc2c1 | 1.71 (inactive) | 1.4 | 1.58 | – |
| NC(=O)N1CCC(CC(=O)N2CCC([C@H]3c4ncc(Br)cc4CCc4cc(Cl)cc(Br)c43)CC2)CC1 | -0.923 (inactive) | -0.883 | -0.991 | – |
| c1cc(CN2CCCNCCNCCCNCC2)ccc1CN1CCCNCCNCCCNCC1 | 0.916 (inactive) | 0.744 | 1.11 | – |
| O=C(CCCCCCC(=O)Nc1cccnc1)NO | 0.519 (inactive) | 0.211 | 0.136 | – |
| CCCCOc1ccc(C(=O)Nc2ccc(F)cc2F)cc1 | -0.387 (inactive) | -0.847 | -0.905 | – |
| Oc1cc(-c2nc(-c3ccccc3)[nH]c2-c2ccncc2)ccc1Cl | -0.516 (inactive) | -0.935 | -1.11 | – |
| CN(C)c1ccc(C(=O)NCCCCCCC(=O)NO)cc1 | -1.48 (inactive) | -0.12 | -0.674 | – |
| COc1cc(OC)c(NC(=O)Nc2cc(C)on2)cc1Cl | 1.05 (inactive) | 1.02 | 1.3 | – |
| CC(O)(C#Cc1ccc2c(c1)N(c1nc(N)ncc1Cl)CC2)c1nccs1 (stereo unspecified) | -0.29 (inactive) | -0.463 | -0.647 | – |
| CC(C)[C@H](CO)Nc1nc(Nc2cccc(Cl)c2)c2ncn(C(C)C)c2n1 | 0.56 (inactive) | 0.0457 | 0.284 | – |
| O=C(Nc1nnc(-c2ccco2)o1)c1cc(-c2ccccc2)nc2ccccc12 | 1.38 (inactive) | 0.606 | 0.601 | – |
| CCN(CC)Cc1ccc2cc(COC(=O)Nc3ccc(C(=O)NO)cc3)ccc2c1 | – | -1.11 | -1.29 | 977 nM (active) |
| COc1cc(C[C@@H](CO)[C@H](CO)Cc2ccc(O)c(OC)c2)ccc1O | 0.833 (inactive) | 0.526 | 0.516 | – |

| SMILES | Z-AUC | Z-AUC [1] | Z-AUC (measured here: PEO4 Z-AUC) | Potency |
| --- | --- | --- | --- | --- |
| c1coc(CNc2ncnc3nc[nH]c23)c1 | 0.877 (inactive) | 0.956 | 1.1 | – |
| C=CC(=O)Nc1ccc2ncnc(Nc3ccc(OCc4cccc(F)c4)c(Cl)c3)c2c1 | -0.749 (inactive) | -1.48 | -1.57 | – |
| CN(C)CCN1C(=O)c2cccc3cc(N)cc(c23)C1=O | -0.488 (inactive) | -0.749 | -0.88 | – |
| C[C@@H](NCc1cc2ccccc2[nH]1)c1cccc2ccccc12 | 0.66 (inactive) | 0.376 | 0.0374 | – |
| O=C(O)c1ccc(Nc2ncc3c(n2)-c2ccc(Cl)cc2C(c2c(F)cccc2F)=NC3)cc1 | 0.584 (inactive) | 0.311 | -0.364 | – |
| CCCCCCCCCCCCc1ccc(S(=O)(=O)Nc2nncs2)cc1 | -0.392 (inactive) | 0.179 | 0.202 | – |
| C[C@](Cc1c[nH]c2ccccc12)(NC(=O)OC1C2CC3CC(C2)CC1C3)C(=O)NC[C@H](NC(=O)CCC(=O)O)c1ccccc1 (stereo partly specified) | -0.246 (inactive) | -0.184 | -0.0323 | – |
| COc1ccc([C@@H]2CNC(=O)C2)cc1OC1CCCC1 | -0.0996 (inactive) | -0.168 | 0.0398 | – |
| Nc1cccc2c1C(=O)N(C1CCC(=O)NC1=O)C2=O (stereo unspecified) | -0.524 (inactive) | -0.0375 | -0.357 | – |
| CCc1c(O)cc(O)c(C(=O)c2ccc(OCCN3CCOCC3)c(OC)c2)c1CC(=O)N(CCOC)CCOC | -0.361 (inactive) | -0.538 | 0.145 | – |
| C[N+](C)([O-])CCNc1ccc(NCC[N+](C)(C)[O-])c2c1C(=O)c1c(O)ccc(O)c1C2=O | 0.909 (inactive) | -0.431 | 0.857 | – |
| C[C@H]1[C@@H](OC(=O)CCC(=O)O)O[C@@H]2O[C@@]3(C)CC[C@@H]4[C@H](C)CC[C@@H]1[C@@]24OO3 | -0.162 (inactive) | -0.815 | -0.572 | – |
| CCC[C@@H](C=O)NC(=O)[C@H](CC(C)C)NC(=O)[C@H](CC(C)C)NC(=O)OCc1ccccc1 (Cbz-Leu-Leu-[Nva]-aldehyde) | -1.63 (inactive) | -1.42 | -1.86 | – |
| CCCCCCCCc1ccc(CCC(N)(CO)CO)cc1 | -0.00924 (inactive) | -0.111 | 0.091 | – |
| COc1ccc(C[C@@H](C)[C@@H](C)Cc2ccc(OC)c(OC)c2)cc1OC | 0.193 (inactive) | -0.135 | 0.0624 | – |
| C=C(C)[C@@H]1CC[C@]2(C)CC[C@]3(C)[C@H](CC[C@@H]4[C@@]5(C)CC[C@H](O)C(C)(C)[C@H]5CC[C@]43C)[C@@H]12 | 1.12 (inactive) | 0.74 | 1.16 | – |
| O=C(Nc1ccc(Oc2ccnc3[nH]ccc23)c(F)c1)c1cccn(-c2ccc(F)cc2)c1=O | -0.152 (inactive) | 0.598 | 0.646 | – |
| CCOC(=O)C1=C(C)NC(=S)NC1c1cccc(O)c1 (stereo unspecified) | 1.34 (inactive) | 0.343 | 0.61 | – |
| CCCCCCCN(CC)CCCC(O)c1ccc(NS(C)(=O)=O)cc1 (stereo unspecified) | 1.02 (inactive) | 0.764 | 1.03 | – |
| Cn1c(Nc2ccc(C(F)(F)F)cc2)nc2cc(Oc3ccnc(-c4ncc(C(F)(F)F)[nH]4)c3)ccc21 | -0.152 (inactive) | -0.11 | -1.19 | – |
| CC(=O)SCC(Cc1ccccc1)C(=O)NCC(=O)OCc1ccccc1 (stereo unspecified) | 0.0229 (inactive) | 1.28 | 0.777 | – |
| CCN(C(=O)c1c(O)c2c(Cl)cccc2n(C)c1=O)c1ccccc1 | -0.417 (inactive) | -0.714 | -1.09 | – |
| CCOc1cc2c(c(F)c1OCC)C(=N)N(CC(=O)c1cc(N3CCOCC3)c(OC)c(C(C)(C)C)c1)C2 | -0.189 (inactive) | 0.331 | 0.119 | – |
| COc1cc(C)c(Sc2cnc(NC(=O)c3ccc(CNC(C)C(C)(C)C)cc3)s2)cc1C(=O)N1CCN(C(C)=O)CC1 (stereo unspecified) | -0.0176 (inactive) | -0.233 | -0.809 | – |
| CCCCC(=O)O[C@]1(C(=O)CO)[C@@H](C)C[C@H]2[C@@H]3CCC4=CC(=O)C=C[C@]4(C)[C@@]3(F)[C@@H](O)C[C@@]21C | -0.479 (inactive) | 0.863 | 0.108 | – |
| CN1C(C(=O)Nc2ccccn2)=C(O)c2sc(Cl)cc2S1(=O)=O | 0.627 (inactive) | 0.551 | 0.669 | – |
